Measurements taken from PubChem BioAssay (NCATS).
Results filed as inconclusive are left out. Where a call stands in place of a potency, no number is given. Active and inactive are the calls of the source. The call rests on the fitted dose curve; in most records, active means well fitted curve in the direction sought with a large enough effect; inconclusive means small, poorly fitted or top-dose-only effect, or another doubt; inactive means no such curve, though single readings can be large; an effect the other way counts as inactive or inconclusive.

Assays:
[1] = qHTS assay to identify small molecule inhibitors of chordoma cells - UCH-1 (AID 1259355); further: nearly all actives have a fitted effect of over 55% in size
How it was run: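 Seed 800 cells per well; incubate overnight at 37 C, 5% CO2. Add test compounds (15 concentrations), then the auranofin–topoisomerase-agent combination. Incubate 48hr, add CellTiter-Glo, wait 30min, read luminescence.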

[2] = qHTS assay to identify small molecule inhibitors of chordoma cells - UCH-2 (AID 1259356); further: series mostly up to about 46 µM
[3] = P-glycoprotein substrates identified in KB-8-5-11 adenocarcinoma cell line, qHTS therapeutic library screen (AID 1346987); further: series mostly up to about 44 µM; nearly all actives have a fitted effect of over 65% in size
How it was run: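 P-gp-mediated resistance screen: KB-8-5-11 cells treated 72 h with compounds in dose-response. CellTiter-Glo viability.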

SMILES	Potency [1]	Potency [2]	Potency [3]
ClC=C(Cl)Cl	inactive	inactive	inactive
[S]=[Sb](=[S])[S][Sb](=[S])=[S]	inactive	inactive	inactive
O=Cc1ccco1	inactive	inactive	inactive
Clc1ccccc1Cl	inactive	inactive	inactive
C[N+]1([O-])[C@@H]2CC(OC(=O)[C@H](CO)c3ccccc3)C[C@H]1[C@@H]1O[C@@H]12 (stereo partly specified)	inactive	inactive	inactive
O=c1[nH]c(=O)n(Cl)c(=O)n1Cl	inactive	inactive	inactive
C#CC(C)(O)CC (stereo unspecified)	inactive	inactive	inactive
CCC(=O)O[C@]1(c2ccccc2)CCN(C)C[C@H]1C	inactive	inactive	inactive
Clc1ccc(Cl)cc1	–	inactive	–
CC(N)Cc1ccc(O)cc1 (stereo unspecified)	–	inactive	inactive
COc1ccc(OC)c([C@@H](O)[C@H](C)N)c1	–	inactive	inactive
C#CCN1CC(=O)N(COC(=O)C2C(C=C(C)C)C2(C)C)C1=O (stereo unspecified)	–	inactive	–
CN1c2ccccc2C(NCCCCCCC(=O)O)c2ccc(Cl)cc2S1(=O)=O (stereo unspecified)	–	inactive	inactive
CCC/C=C/C=C/C(=O)O[C@H]1/C(=C/C(=O)OC)C[C@H]2C[C@H]([C@@H](C)O)OC(=O)C[C@H](O)C[C@@H]3C[C@H](OC(C)=O)C(C)(C)[C@](O)(C[C@@H]4C/C(=C/C(=O)OC)C[C@H](/C=C/C(C)(C)[C@]1(O)O2)O4)O3	–	inactive	inactive
C/C(=C\c1csc(C)n1)[C@@H]1C[C@@H]2O[C@]2(C)CCC[C@H](C)[C@H](O)[C@@H](C)C(=O)C(C)(C)[C@@H](O)CC(=O)O1	–	inactive	–
CN1C2CCC1CC(OC(c1ccccc1)c1ccc(Cl)cc1)C2 (stereo unspecified)	–	inactive	–
CCNCC(O)c1cccc(O)c1 (stereo unspecified)	–	inactive	inactive
CN[C@H]1C[C@@H](N)[C@H](O)[C@@H](O[C@@H]2O[C@H](CO)[C@H](O)[C@@H]3OC4(O[C@H]23)O[C@H](C(N)CO)[C@H](O)[C@H](O)[C@H]4O)[C@@H]1O (stereo partly specified)	–	inactive	–
C[C@H]1CC[C@@H]2[C@@H](C)[C@H]3[C@H](C[C@H]4[C@@H]5CC=C6CC(O[C@@H]7O[C@H](CO)[C@H](O)[C@H](O[C@@H]8O[C@H](CO)[C@@H](O)[C@H](O)[C@H]8O)[C@H]7O[C@H]7O[C@@H](C)[C@H](O)[C@@H](O)[C@H]7O)CC[C@]6(C)[C@H]5CC[C@]34C)N2C1 (stereo partly specified)	–	inactive	–
CC(C)CCON=O	–	inactive	inactive
CC(C)(O)[C@@H]1[C@H]2OC(=O)[C@@H]1[C@]1(O)C[C@H]3O[C@]34C(=O)O[C@H]2[C@]14C	–	inactive	inactive
O=C(O)C(Cl)(Cl)Cl	–	inactive	–
C[C@@H]([C@H](O)c1ccccc1)N(C)C	–	inactive	inactive
O=C(C[C@@H]1NCCC[C@H]1O)Cn1cnc2cc(Br)c(Cl)cc2c1=O	–	inactive	inactive
CC(=O)O[C@H]1CC[C@@]2(C)C(=CC[C@@H]3[C@@H]2CC[C@]2(C)C(=O)CC[C@@H]32)C1	–	inactive	inactive
